Potency and ratio activity, negative = inhibition data for 28 compounds are collected here from PubChem BioAssay (NCATS).

The target of assay [1] is Voltage-gated inwardly rectifying potassium channel KCNH2 (Homo sapiens) (UniProt Q12809). In words: qHTS Assay for Small Molecule Inhibitors of the Human hERG Channel Activity (AID 588834).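 Further: lower thallium flux fluorescence means stronger hERG block; nearly all actives have a fitted effect of over 50% in size.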 Further: potency means the concentration at half of the fitted maximal effect. The method, boiled down: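 Concentration-response qHTS measuring drop in thallium-sensitive dye signal. U2OS cells carrying BacMam hERG; compound exposure ~10 min, then stimulation buffer and 2 min read at 1 sec intervals.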
(In general: Quantitative high-throughput screening tests each substance at several concentrations.)

Assay [2] deals with Luciferin 4-monooxygenase (Photinus pyralis) (UniProt P08659). Description: Biochemical firefly luciferase enzyme assay for NPC (AID 624030). Further: nearly all actives have a fitted effect of over 70% in size. Further: potency means the concentration at half of the fitted maximal effect. The method, boiled down: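 Purified P. pyralis luciferase at 10 nM in 50 mM Tris Acetate (final), luminescence read within 5 minutes of enzyme addition to compounds. Activity normalised to PTC124 versus DMSO; concentration-response curves classed by r2, magnitude and activity.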

Assay [3] can be described thus: S16 Schwann cell viability assay (CellTiter-Glo assay) (AID 624031). Further: nearly all actives have a fitted effect of over 70% in size. Further: potency means the concentration at half of the fitted maximal effect. An outline of the steps: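 Parental S16 cells, 24 h compound, 37 °C. ATP-luminescence viability; DMSO = 0% activity, empty wells as reference; curves classified by fit quality and efficacy.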
(In general: ATP-based viability assays read luminescence as a measure of living cells.)

The nature of assay [4]: S16 Schwann cell PMP22 intronic element beta-lactamase assay (AID 624044; calls by dose curve;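 further: 0% = DMSO and -100% = potassium clavulanate positive control; nearly all actives have a fitted effect of over 15% in size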). Conditions: S16 rat Schwann cells, PMP22 element beta-lactamase FRET, 24 h; ratio activity, negative = inhibition: at 38.3 µM (top of the series) unless noted. An outline of the steps: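 Rat S16 Schwann cells with beta-Lac driven by a PMP22 intronic element, compound-treated 24 h at 37 °C. LiveBLAzer FRET B/G read: 460 nm normalized to potassium clavulanate vs DMSO; 535 nm FRET as viability; concentration-effect curves classified.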

The nature of assay [5]: S16 Schwann cell PMP22 intronic element firefly luciferase assay (AID 624032).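 Further: plate controls were DMSO for no effect and PTC124 positive control mean for full effect; nearly all actives have a fitted effect of over 30% in size.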 The method, boiled down:
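Rat S16 Schwann cells stably carrying firefly luciferase driven by a PMP22 intronic element, in 10% FBS, treated 24 h at 37 C. ONE-Glo luminescence normalized to PTC124 control and DMSO (0%); curves classed by r2, magnitude and activity.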

The structures appear in SMILES notation. Inconclusive results are not listed. Values without a mark were called inactive. Activity calls are given as the source filed them. Unless noted, the call rests on the fitted dose curve; in most records, active means well fitted curve in the direction sought with a large enough effect; inconclusive means small, poorly fitted or top-dose-only effect, or another doubt; inactive means no such curve, though single readings can be large; an effect the other way counts as inactive or inconclusive.

Voltage-gated inwardly rectifying potassium channel KCNH2 (Homo sapiens), sequence (Q12809 whole entry, looked up): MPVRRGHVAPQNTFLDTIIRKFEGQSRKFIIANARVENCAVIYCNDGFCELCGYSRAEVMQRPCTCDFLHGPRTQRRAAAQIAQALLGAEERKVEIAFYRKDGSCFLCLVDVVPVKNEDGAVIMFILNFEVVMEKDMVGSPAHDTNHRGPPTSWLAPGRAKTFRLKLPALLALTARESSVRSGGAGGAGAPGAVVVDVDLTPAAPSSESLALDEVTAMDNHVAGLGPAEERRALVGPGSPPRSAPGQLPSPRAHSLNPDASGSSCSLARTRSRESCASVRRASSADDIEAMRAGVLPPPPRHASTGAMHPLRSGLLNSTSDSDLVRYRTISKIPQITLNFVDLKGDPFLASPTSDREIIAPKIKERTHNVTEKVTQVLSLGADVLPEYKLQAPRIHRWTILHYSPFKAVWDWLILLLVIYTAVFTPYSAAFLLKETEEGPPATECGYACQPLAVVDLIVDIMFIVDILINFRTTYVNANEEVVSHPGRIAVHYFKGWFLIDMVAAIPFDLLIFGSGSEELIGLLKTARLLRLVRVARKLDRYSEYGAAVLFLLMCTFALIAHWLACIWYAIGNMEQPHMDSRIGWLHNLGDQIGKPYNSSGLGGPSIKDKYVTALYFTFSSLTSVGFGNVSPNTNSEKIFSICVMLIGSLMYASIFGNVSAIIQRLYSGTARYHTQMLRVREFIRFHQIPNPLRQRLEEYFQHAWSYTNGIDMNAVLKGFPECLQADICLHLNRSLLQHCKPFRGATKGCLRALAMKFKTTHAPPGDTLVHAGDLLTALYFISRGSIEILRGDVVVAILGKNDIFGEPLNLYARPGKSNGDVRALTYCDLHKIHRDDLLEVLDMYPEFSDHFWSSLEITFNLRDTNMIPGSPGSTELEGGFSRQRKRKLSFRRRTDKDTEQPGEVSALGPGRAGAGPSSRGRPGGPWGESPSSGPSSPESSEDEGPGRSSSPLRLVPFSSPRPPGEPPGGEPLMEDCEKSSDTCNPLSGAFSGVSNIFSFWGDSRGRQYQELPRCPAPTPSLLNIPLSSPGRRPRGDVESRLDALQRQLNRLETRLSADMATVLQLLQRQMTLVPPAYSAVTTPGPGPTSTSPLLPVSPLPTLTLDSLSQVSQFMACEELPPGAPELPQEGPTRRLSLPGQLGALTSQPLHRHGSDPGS
Luciferin 4-monooxygenase (Photinus pyralis), sequence (P08659 whole entry, looked up): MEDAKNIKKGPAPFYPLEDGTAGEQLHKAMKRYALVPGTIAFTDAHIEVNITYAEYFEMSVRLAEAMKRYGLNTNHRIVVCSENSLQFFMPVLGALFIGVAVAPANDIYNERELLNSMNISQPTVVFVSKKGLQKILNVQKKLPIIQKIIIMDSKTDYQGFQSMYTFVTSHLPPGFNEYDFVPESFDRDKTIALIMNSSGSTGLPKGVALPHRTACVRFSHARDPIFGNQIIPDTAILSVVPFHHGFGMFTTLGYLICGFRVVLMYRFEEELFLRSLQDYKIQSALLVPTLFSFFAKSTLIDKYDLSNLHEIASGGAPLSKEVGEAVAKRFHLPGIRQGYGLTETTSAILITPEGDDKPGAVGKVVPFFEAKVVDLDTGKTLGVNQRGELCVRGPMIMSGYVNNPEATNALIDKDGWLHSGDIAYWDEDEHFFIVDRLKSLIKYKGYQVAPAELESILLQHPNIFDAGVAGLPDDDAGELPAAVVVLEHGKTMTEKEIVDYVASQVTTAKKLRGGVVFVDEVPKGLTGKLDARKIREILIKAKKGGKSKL

Consider `COc1ccc(-c2noc(CC(=O)O)c2-c2ccc(OC)cc2)cc1`, for which the Potency entry in assay [1], in assay [2] and in assay [3] was “inactive” in each case. In addition, the ratio activity, negative = inhibition in assay [4] is -1.01%.
In the case of `COc1ccc(C(=O)CCC(=O)O)c2ccccc12`, the Potency result in assay [1], in assay [2] and in assay [3] was “inactive” each time. Further, the ratio activity, negative = inhibition in assay [4] is -1.03%.
For `COC(=O)CC[C@H](N)C(=O)O`, the Potency result in assay [1], in assay [2], in assay [3] and in assay [5] was “inactive” in each case. Moreover, in assay [4], the ratio activity, negative = inhibition was -5.51%.
`CCCCC`: the Potency result in assay [1], in assay [2] and in assay [3] was “inactive” in each case. Moreover, the ratio activity, negative = inhibition in assay [4] was 1.47%.
With `CCCCC(CC)CCC(CC(C)C)OS(=O)(=O)O` (stereo unspecified), the Potency entry in assay [1], in assay [2], in assay [3] and in assay [5] was “inactive” in each case. Besides, in assay [4], the ratio activity, negative = inhibition was 0%.
Consider `CCCCC[C@H](O)/C=C/[C@H]1[C@H](O)CC(=O)[C@@H]1C/C=C\CCCC(=O)O`, for which the Potency result in assay [1], in assay [2] and in assay [3] was “inactive” in each case. Moreover, in assay [4], the ratio activity, negative = inhibition was -1.59%.
As for `C[N+]1(C)[C@@H]2CC(OC(=O)C(O)(c3cccs3)c3cccs3)C[C@H]1[C@@H]1O[C@@H]12` (stereo partly specified), the Potency result in assay [1], in assay [2], in assay [3] and in assay [5] was “inactive” in each case. For the same compound, in assay [4], the ratio activity, negative = inhibition is -1.55%.
In the case of `C#C[C@]1(O)CC[C@@H]2[C@H]3CCC4=CC(=O)CC[C@H]4[C@H]3C(=C)C[C@@]21CC`, the Potency result in assay [1], in assay [2] and in assay [3] was “inactive” throughout. In addition, the ratio activity, negative = inhibition in assay [4] is -9.17% (active).
Turning to `CCCCCCCCCC(=O)NO`, the Potency entry in assay [1], in assay [2] and in assay [3] was “inactive” throughout. Further, the ratio activity, negative = inhibition in assay [4] was 5.56%.
Take `O=C1c2ccccc2CN2C(=O)c3ccccc3CN12`: the Potency entry in assay [1], in assay [2], in assay [3] and in assay [5] was “inactive” throughout. Besides, the ratio activity, negative = inhibition in assay [4] was 0.507%.
In the case of `CC(=O)N[C@@H]1C(O[C@H]2O[C@H](C(=O)O)C(O)[C@H](O)[C@H]2O)[C@H](O)[C@@H](CO)O[C@H]1O[C@@H]1C(C(=O)O)O[C@@H](O[C@H]2[C@H](O)[C@@H](CO)OC(O)[C@@H]2NC(C)=O)[C@H](O)[C@H]1O` (stereo partly specified), the Potency result in assay [1], in assay [2] and in assay [3] was “inactive” each time. For the same compound, the ratio activity, negative = inhibition in assay [4] is 1.9%.
`CC(=O)Nc1ccc(OC(=O)c2ccccc2O)cc1`: the Potency result in assay [1], in assay [3] and in assay [5] was “inactive” in each case. For the same compound, the Potency in assay [2] is 25.6 µM (active). Moreover, the ratio activity, negative = inhibition in assay [4] is 1.52%.
In the case of `CC(CC=O)CCCC(C)(C)O` (stereo unspecified), the Potency result in assay [1], in assay [2], in assay [3] and in assay [5] was “inactive” throughout. For the same compound, in assay [4], the ratio activity, negative = inhibition was 3.36%.
As to `NC(=S)NS(=O)(=O)c1ccc(N)cc1`, the Potency result in assay [1], in assay [2], in assay [3] and in assay [5] was “inactive” in each case. Besides, the ratio activity, negative = inhibition in assay [4] was -12.7% (active).
Regarding `C=CCOc1ccc(CC(=O)O)cc1Cl`, the Potency result in assay [1], in assay [2], in assay [3] and in assay [5] was “inactive” throughout. Besides, the ratio activity, negative = inhibition in assay [4] is -6.65%.
As for `CC(O)CN(C)C` (stereo unspecified), the Potency result in assay [1], in assay [2], in assay [3] and in assay [5] was “inactive” throughout. Besides, the ratio activity, negative = inhibition in assay [4] is 6.7%.
As for `O=c1[nH]c(=O)n([C@H]2C[C@H](O)[C@@H](CO)O2)cc1/C=C/Br`, the Potency result in assay [1], in assay [2] and in assay [3] was “inactive” throughout. Moreover, in assay [4], the ratio activity, negative = inhibition was -1.39%.
Take `CNC(=O)c1c(I)c(C(=O)NCC(=O)Nc2c(I)c(C(=O)O)c(I)c(C(=O)NCCO)c2I)c(I)c(N(C)C(C)=O)c1I`: the Potency result in assay [1], in assay [2], in assay [3] and in assay [5] was “inactive” each time. The ratio activity, negative = inhibition in assay [4] was 5.89%.
`[O]=[Bi][O]C(=O)[O][Bi]=[O]`: the Potency result in assay [1], in assay [2], in assay [3] and in assay [5] was “inactive” throughout. For the same compound, the ratio activity, negative = inhibition in assay [4] was -4.42%.
As for `CCOc1ccc(NC(=S)Nc2ccc(OCC)cc2)cc1`, the Potency entry in assay [1], in assay [2] and in assay [3] was “inactive” throughout. For the same compound, the ratio activity, negative = inhibition in assay [4] was -1.68%.
With `COc1ccc2c(c1)OC(C)(C)C(c1ccccc1)C2c1ccc(OCCN2CCCC2)cc1` (stereo unspecified), the Potency is 10 µM (active) in assay [1] and 32.2 µM (active) in assay [3]. For the same compound, the Potency entry in assay [2] was “inactive”. In addition, the ratio activity, negative = inhibition in assay [4] was -10.8%.
`O=C(O)/C=C/c1ccccc1`: the Potency result in assay [1], in assay [2], in assay [3] and in assay [5] was “inactive” throughout. In assay [4], the ratio activity, negative = inhibition was -0.672%.
Regarding `Cn1cc(NC(=O)c2cc(NC(=O)c3cc(NC=O)cn3C)cn2C)cc1C(=O)NCCC(=N)N`, the Potency entry in assay [1], in assay [2] and in assay [3] was “inactive” in each case. Also, in assay [4], the ratio activity, negative = inhibition is 5.48%.
For the compound `COC(=O)C(CN)c1c[nH]c2ccc(OC)cc12` (stereo unspecified), the Potency result in assay [1], in assay [2] and in assay [3] was “inactive” each time. Further, the ratio activity, negative = inhibition in assay [4] is 0.76%.
For `O=C(NCCNCC(O)COc1ccc(O)cc1)N1CCOCC1` (stereo unspecified), the Potency result in assay [1], in assay [2], in assay [3] and in assay [5] was “inactive” in each case. The ratio activity, negative = inhibition in assay [4] was 1.92%.
In the case of `NC(=O)[C@@H]1CCCN1C(=O)[C@H](Cc1cnc[nH]1)NC(=O)[C@@H]1CCC(=O)N1`, the Potency result in assay [1], in assay [2], in assay [3] and in assay [5] was “inactive” each time. In addition, in assay [4], the ratio activity, negative = inhibition is 6.16%.
Turning to `C=CC[N+]1([C@H]2C[C@H]3[C@@H]4CC[C@H]5C[C@H](O)[C@@H](N6CCOCC6)C[C@]5(C)[C@H]4CC[C@]3(C)[C@H]2OC(C)=O)CCCC1`, the Potency result in assay [1], in assay [2] and in assay [3] was “inactive” in each case. Further, the ratio activity, negative = inhibition in assay [4] is -0.444%.
With `O[C@@H]([C@H](O)[C@H](O)CBr)[C@H](O)CBr`, the Potency result in assay [1], in assay [2] and in assay [3] was “inactive” in each case. Besides, the ratio activity, negative = inhibition in assay [4] was 3.07%.
